G9a inh: inhibitors of human histone lysine methyltransferase G9a; Q96KQ7; G9a H3K9 monomethylation, AlphaScreen, 2 h; Potency, µM (doses to about 102 µM), without a hit: top-dose activity, negative = inhibition, most hits filed as inhibitors; 350,000 compounds, 8.8% hits; note: % is set by controls: 0 for no effect and ±100 for the full control effect; nearly all actives have a fitted effect of over 75% in size
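Step 1: enzyme (final 20 nM) with compound, 15 min RT. Step 2: substrate peptide 500 nM and SAM 20 uM, 2 h RT. Step 3: anti-H3K9me1 antibody and AlphaScreen beads, 10 min, then plate read.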
BAZ2B inh: inhibitors of human BAZ2B bromodomain | 360,000 compounds, 4.4% hits | Potency, µM (titrated, usually from 114 µM), without a hit: at the highest dose activity change, negative = inhibition, hits mostly inhibitors | AID 504333 | AlphaScreen BAZ2B-H3K14Ac peptide displacement | Q9UIF8; note: % is set by controls: 0 for no effect and ±100 for the full control effect; nearly all actives have a fitted effect of over 60% in size
Target sequence (Q9UIF8 whole entry, looked up): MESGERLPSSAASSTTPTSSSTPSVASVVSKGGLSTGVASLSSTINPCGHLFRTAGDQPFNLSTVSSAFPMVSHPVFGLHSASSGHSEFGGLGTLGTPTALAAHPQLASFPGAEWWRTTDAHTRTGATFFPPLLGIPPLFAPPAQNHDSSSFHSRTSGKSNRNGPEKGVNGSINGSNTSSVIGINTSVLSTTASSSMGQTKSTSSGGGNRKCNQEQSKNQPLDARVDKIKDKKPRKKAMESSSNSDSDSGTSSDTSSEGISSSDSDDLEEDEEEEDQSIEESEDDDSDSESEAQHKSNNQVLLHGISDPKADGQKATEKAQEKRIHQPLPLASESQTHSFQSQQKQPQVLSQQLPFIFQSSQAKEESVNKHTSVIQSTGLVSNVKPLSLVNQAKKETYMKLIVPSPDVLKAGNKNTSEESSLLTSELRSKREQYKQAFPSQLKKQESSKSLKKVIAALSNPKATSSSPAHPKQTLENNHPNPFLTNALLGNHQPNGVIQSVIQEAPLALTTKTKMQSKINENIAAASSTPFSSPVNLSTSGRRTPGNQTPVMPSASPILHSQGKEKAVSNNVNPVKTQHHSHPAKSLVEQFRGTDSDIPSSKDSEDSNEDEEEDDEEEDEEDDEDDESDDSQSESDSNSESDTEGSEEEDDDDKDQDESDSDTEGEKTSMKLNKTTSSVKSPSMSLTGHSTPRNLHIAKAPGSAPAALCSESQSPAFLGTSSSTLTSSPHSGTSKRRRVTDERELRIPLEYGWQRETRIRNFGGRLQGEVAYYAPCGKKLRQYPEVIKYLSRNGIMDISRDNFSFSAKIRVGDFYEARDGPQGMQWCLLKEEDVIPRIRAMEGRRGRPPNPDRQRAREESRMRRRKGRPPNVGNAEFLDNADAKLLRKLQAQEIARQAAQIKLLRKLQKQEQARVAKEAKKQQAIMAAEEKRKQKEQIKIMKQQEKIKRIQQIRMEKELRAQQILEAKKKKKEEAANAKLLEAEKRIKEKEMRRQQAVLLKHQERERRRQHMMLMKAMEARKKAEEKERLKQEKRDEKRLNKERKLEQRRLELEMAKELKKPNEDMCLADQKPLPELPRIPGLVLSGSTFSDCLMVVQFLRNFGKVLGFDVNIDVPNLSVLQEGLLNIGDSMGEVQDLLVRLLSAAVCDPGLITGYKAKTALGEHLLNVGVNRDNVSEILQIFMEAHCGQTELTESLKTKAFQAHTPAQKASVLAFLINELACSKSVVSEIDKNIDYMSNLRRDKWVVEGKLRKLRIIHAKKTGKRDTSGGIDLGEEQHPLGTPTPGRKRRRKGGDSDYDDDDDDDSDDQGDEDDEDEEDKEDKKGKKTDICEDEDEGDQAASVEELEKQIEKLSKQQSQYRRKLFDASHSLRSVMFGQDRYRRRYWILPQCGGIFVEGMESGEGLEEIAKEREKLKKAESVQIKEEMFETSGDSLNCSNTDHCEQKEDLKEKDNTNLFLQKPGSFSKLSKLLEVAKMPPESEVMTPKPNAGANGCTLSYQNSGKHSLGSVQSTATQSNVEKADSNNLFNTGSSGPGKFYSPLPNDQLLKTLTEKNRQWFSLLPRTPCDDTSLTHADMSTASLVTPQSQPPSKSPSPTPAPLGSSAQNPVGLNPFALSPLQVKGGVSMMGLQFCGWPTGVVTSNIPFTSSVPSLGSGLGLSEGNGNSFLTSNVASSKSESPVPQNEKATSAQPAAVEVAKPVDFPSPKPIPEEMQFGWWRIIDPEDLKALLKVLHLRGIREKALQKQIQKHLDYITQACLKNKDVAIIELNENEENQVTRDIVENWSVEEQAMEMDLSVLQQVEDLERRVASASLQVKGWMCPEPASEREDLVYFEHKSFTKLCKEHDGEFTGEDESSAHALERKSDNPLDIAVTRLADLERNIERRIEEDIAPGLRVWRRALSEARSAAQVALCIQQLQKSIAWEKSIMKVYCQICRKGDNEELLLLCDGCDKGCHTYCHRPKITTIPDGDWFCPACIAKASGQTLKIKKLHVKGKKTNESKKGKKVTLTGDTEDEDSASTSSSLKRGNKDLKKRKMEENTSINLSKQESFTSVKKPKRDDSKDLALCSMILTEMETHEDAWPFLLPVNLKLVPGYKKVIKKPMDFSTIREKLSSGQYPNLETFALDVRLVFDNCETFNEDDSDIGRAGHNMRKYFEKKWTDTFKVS
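AlphaScreen luminescence quantifies BAZ2B engagement of H3K14Ac peptide; the protein and biotinylated peptide are both at 50 nM final, buffer PBS pH 7.4 with 0.01% Tween-20, all steps at room temperature.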
GLS inhibitor: inhibitors of human glutaminase (GLS). O94925. Potency, µM (series often up to 45.5 µM), without a hit: at the top dose activity change, negative = inhibition, most hits filed as inhibitors. 410,000 compounds, 0.21% hits. GLS enzymatic activity, qHTS titration; note: % is set by controls: 0 for no effect and ±100 for the full control effect
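Enzyme dispensed in phosphate buffer (45 mM, pH 8.2, 0.02% Tween-20), compounds pinned in, then 1 mM L-glutamine solution and the glutamate oxidase–HRP–Amplex Red mix added; fluorescence read immediately and again after 30 min at room temperature.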
JMJD2A Tudor inh: JMJD2A Tudor domain (human) inhibition; O75164; AlphaScreen JMJD2A-Tudor / H3K4me3 peptide binding; Potency, µM (highest dose often 114 µM), for the others: at the highest dose activity change, negative = inhibition, usual class: inhibitors; 390,000 compounds, 4.4% hits; AID 504339; note: % is set by controls: 0 for no effect and ±100 for the full control effect; nearly all actives have a fitted effect of over 50% in size
HP1b binding inh: inhibitors of HP1-beta chromodomain binding to methylated histone tails; P83916; AlphaScreen HP1-beta / biotin-H3K9me3 peptide binding; Potency, µM (doses to about 114 µM), inactives show top-dose activity change, negative = inhibition, hits mostly inhibitors; 390,000 compounds, 0.56% hits; note: nearly all actives have a fitted effect of over 70% in size
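AlphaScreen: HP1-beta (50 nM) preformed 30 min with biotin-H3(1-18)K9me3 peptide (50 nM) in PBS pH 7.4, 0.01% Tween-20. Compound added for 30 min at RT, then streptavidin donor/nickel chelate acceptor beads (10 ug/mL) for 30 min.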
Numbers without * were called inactive; ? = inconclusive; . = no result given; [ ] = remark or other dose. Sampled rows, rich in hits. Any-hit rate of the full collection: about 10%. Calls come from the whole dose curve; as a rule, active = well fitted curve in the direction sought with a large enough effect; inconclusive = small, poorly fitted or top-dose-only effect, or another doubt; inactive = no such curve, though single readings can be large; an effect the other way counts as inactive or inconclusive. Potency is the fitted concentration of half-maximal effect.

SMILES	G9a inh	BAZ2B inh	GLS inhibitor	JMJD2A Tudor inh	HP1b binding inh
O=C(Oc1cccccc1=O)c1ccccc1	25µM*	?	20%	-29%	11%
Cc1cc2ccccc2n1CCNC(=O)C1CCCC1	-11%	-21%	8%	-20%	12%
CCCOc1cccc(NC(=O)OC2CCN(C)CC2)c1	-49%[59 µM]	-6%	1%	-12%	8%
CCOc1cc(Cl)c(S(=O)(=O)n2ccnc2)cc1Cl	5%[59 µM]	-23%	-2%	1%	40%
COc1ccc(C2C(C#N)=C(N)OC3=C2C(=O)CC(C)(C)C3)cc1OC (configuration not stated)	3%	-25%	8%	-21%	-12%
COc1ccc(S(=O)(=O)N2CCN(CC(=O)Nc3ccc(Cl)c(C(F)(F)F)c3)CC2)cc1	-9%[59 µM]	-1%	-10%	-17%	2%
Cc1cc(C(=O)CN2C(=O)NC3(CCCCC3)C2=O)c(C)n1Cc1ccco1	-37%	?	10%	-32%	9%
Oc1ccccc1N=Nc1nc(-c2ccccc2)c(-c2ccccc2)[nH]1	?	13µM*	23%	13µM*	32µM*
CC(C)(C)C(=O)N1CCN(c2ccc(NC(=O)c3ccc([N+](=O)[O-])o3)cc2)CC1	-16%[59 µM]	-8%	17%	-17%	10%
CC1(C)C(=O)N(c2ccccc2Cl)C(=O)c2ccccc21	79µM*	7%	0%	2%	38%
CC(=O)n1c2ccccc2c2ccccc21	100%[59 µM]	12%	-1%	21%	61%
Cc1ccc(NC(=O)CN2C(=O)NC3(CCCCCCC3)C2=O)cc1C	1.3µM*	-3%	0%	2%	13%
Cc1cc(Br)ccc1SCC(=O)OCC(=O)N1CCN(C(=O)c2ccco2)CC1	45µM*	?	-5%	-29%	10%
O=C(CSc1ncnc2c1cnn2-c1ccc(F)cc1)NCc1ccc2c(c1)OCO2	-11%[59 µM]	4%	-1%	-21%	21%
COc1ccc(CNc2ccnc(-c3ccccc3CN(C)C)n2)c(OC)c1	9%[0.501 µM]	.	.	.	.
CC(C)(C)C1CCc2c(sc3nnn(CCOc4ccccc4)c(=O)c23)C1 (configuration not stated)	20%[59 µM]	-13%	-5%	-18%	58%
CCC(=O)NC(=S)NNC(=O)c1ccc(O)cc1	.	0%	32%	20µM*	57%
Cc1cc(CNC[C@H]2O[C@@H](n3ccc(=O)[nH]c3=O)[C@H](O)[C@@H]2O)no1	.	.	-5%	.	.
CC(C)COC(=O)N(C)C[C@@H]1OCc2cnnn2CCCC(=O)N([C@@H](C)CO)C[C@H]1C	.	.	0%	.	.
O=C(Nc1nccs1)c1ccc2nccnc2c1	-12%	-2%	-18%	79µM*	-22%
O=C(Nc1nnc(-c2ccccc2F)s1)C1CCCO1 (configuration not stated)	?	0%	3%	-33%	-13%
COc1cccc(/C=N/Nc2ncnc3c2[nH]c2ccc(C)cc23)c1OC	56µM*	?	-21%	-35%	15%
COc1ccc(N/N=C(\C#N)C(=N)SCc2ccccc2)cc1	28µM*	?	6%	-30%	27%
Cc1ccc(S(=O)(=O)N2CCCN(Cc3nc4ccccc4c(=O)[nH]3)CC2)cc1	25µM*	-5%	-1%	?	28%
COc1ccc(N(Cc2cccs2)C(=O)c2ccc(Br)o2)cc1	1%[59 µM]	-11%	8%	21%	84%
SMILES	G9a inh	BAZ2B inh	GLS inhibitor	JMJD2A Tudor inh	HP1b binding inh
CC(C)(C)OC(=O)C(C)(C)Sc1nnc(N)s1	4%	6%	-4%	-10%	22%
CCN1CCN(c2cc(C)c3cc(NC(=O)CCC(=O)N4CCN(c5ccccc5)CC4)ccc3n2)CC1	79µM*	-20%	48%	?	-18%
CCN1CCN(c2ccc(S(=O)(=O)N3CCCCC3)cc2NC(=O)/C=C/c2ccc(OC(F)F)cc2)CC1	14µM*	4%	5%	-34%	-15%
COc1ccc(/C=N/Nc2ccc(C(=O)O)cc2)cc1Br	35µM*	?	0%	-26%	12%
O=C(NCCCn1ccnc1)c1ccncc1	6%[12.7 µM]	56µM*	-3%	-13%	11%
NC(=O)CC(NC(=O)c1cccc(Br)c1)c1ccc(NC2CCN(Cc3ccccc3)CC2)c([N+](=O)[O-])c1 (configuration not stated)	50µM*	?	8%	?	-11%
Cc1cc(Br)c2c(c1)=C(c1sc(N3CCCCCC3)nc1O)C(=O)N=2	7%[59 µM]	7%	-3%	-18%	35%
COc1ccc(C2Nc3ccc(NC(C)=O)cc3C(=O)N2Cc2cccc(Cl)c2)cc1COc1ccc(NC(C)=O)cc1 (configuration not stated)	.	.	.	?	12%
COC(=O)/C=C/S(=O)(=O)c1ccc(NC(C)=O)cc1	8.9µM*	.	.	6%	23%
CC(=O)c1ccc(N2CCN(Cc3nc4ccccc4[nH]3)CC2)cc1	39%	-20%	-5%	-21%	28%
COc1cc(C(=O)COC(=O)c2cc([N+](=O)[O-])ccc2N2CCOCC2)ccc1OC(F)F	32µM*	-3%	4%	-27%	16%
Nc1c(-c2ccccc2)cc[nH]c1=O	.	.	.	8.9µM*	.
CC(C)c1ccc(C(=O)NCCCN(C)C)cc1	?	8%	7%	-5%	8%
COc1ccc(CCC(=O)NCCc2ccc(OC)c(OC)c2)cc1	-12%	6%	-9%	-15%	2%
CCOc1ccccc1NC(=O)NCCn1c(=O)oc2ccc(C)cc21	-12%[59 µM]	-9%	-8%	-32%	7%
O=c1/c(=C/c2ccc(O)cc2)sc2nc3cc(Br)cnc3n12	10µM*	-32%	.	.	.
COC(=O)c1ccc(NC(=O)CC2C(=O)N(c3cccc(OC)c3)C(=O)N2Cc2cccc(OC)c2)cc1 (configuration not stated)	-7%[59 µM]	-17%	-16%	-10%	22%
COc1ccc(Cl)cc1NC(=O)CSc1sc2c(O)cc(=O)[nH]c2c1C#N	?	-31%	-7%	-13%	11%
CCC(=O)N1CCC(C)(C(=O)NCc2ccc(F)cc2)C1 (configuration not stated)	.	.	-4%	.	.

Screening data from PubChem.
